Measured values as given in the supplement of paper PMC12645437, “Orthogonal IMiD-Degron Pairs Induce Selective Protein Degradation in Cells” (ACS Chemical Biology, 2025).
Over roughly 8,300 sequences, “log2 fold change of degron read counts, EGFP-low vs EGFP+ sorted cells (limma voom), compound-induced degradation” has its median near -1.1; the highest 2% begin near 3.2. The list comes from a sample in which the highest values are over-represented; it also holds similar and randomly drawn sequences.

T1: CRBN, Q96SW2
T1 chain: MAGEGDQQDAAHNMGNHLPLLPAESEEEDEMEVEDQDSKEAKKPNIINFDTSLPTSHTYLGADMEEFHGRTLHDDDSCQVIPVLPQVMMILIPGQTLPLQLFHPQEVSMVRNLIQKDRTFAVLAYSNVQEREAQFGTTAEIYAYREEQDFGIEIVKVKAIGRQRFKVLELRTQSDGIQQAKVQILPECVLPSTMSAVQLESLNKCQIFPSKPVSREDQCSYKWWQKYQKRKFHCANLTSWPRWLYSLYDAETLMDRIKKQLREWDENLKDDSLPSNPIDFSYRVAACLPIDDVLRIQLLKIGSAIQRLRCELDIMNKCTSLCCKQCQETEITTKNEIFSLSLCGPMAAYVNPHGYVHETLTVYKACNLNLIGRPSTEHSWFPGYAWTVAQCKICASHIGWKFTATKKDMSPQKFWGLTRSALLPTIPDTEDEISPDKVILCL

B1: 46F_47D_49P_50I_52G_53R_54R_55F_67L_, Q9UKT9 (peptide)
chain: FDCPICGRRFTQKGNLLRHIKL
B2: 46L_47C_49N_50Q_52G_53F_54H_55C_67L_, Q9UKT9 (peptide)
chain: LCCNQCGFHCTQKGNLLRHIKL
B3: 46F_47D_49S_50V_52G_53H_54P_55F_67L_, Q9UKT9 (peptide)
chain: FDCSVCGHPFTQKGNLLRHIKL
B4: 46F_47K_49D_50V_52G_53A_54Y_55F_67L_, Q9UKT9 (peptide)
chain: FKCDVCGAYFTQKGNLLRHIKL
B5: 46F_47E_49D_50V_52G_53A_54D_55F_67L_, Q9UKT9 (peptide)
chain: FECDVCGADFTQKGNLLRHIKL
B6: 46F_47W_49P_50I_52G_53R_54P_55F_67L_, Q9UKT9 (peptide)
chain: FWCPICGRPFTQKGNLLRHIKL
B7: 46F_47W_49P_50Q_52G_53A_54K_55F_67L_, Q9UKT9 (peptide)
chain: FWCPQCGAKFTQKGNLLRHIKL
B8: 46F_47G_49E_50I_52G_53A_54Q_55F_67L_, Q9UKT9 (peptide)
chain: FGCEICGAQFTQKGNLLRHIKL
B9: 46F_47N_49E_50I_52G_53A_54Q_55F_67L_, Q9UKT9 (peptide)
chain: FNCEICGAQFTQKGNLLRHIKL
B10: 46F_47A_49E_50I_52G_53A_54Q_55F_67L_, Q9UKT9 (peptide)
chain: FACEICGAQFTQKGNLLRHIKL
B11: 46F_47V_49E_50I_52G_53A_54Q_55F_67L_, Q9UKT9 (peptide)
chain: FVCEICGAQFTQKGNLLRHIKL
B12: 46F_47C_49E_50I_52G_53A_54Q_55F_67L_, Q9UKT9 (peptide)
chain: FCCEICGAQFTQKGNLLRHIKL
B13: 46F_47K_49E_50I_52G_53A_54Q_55F_67L_, Q9UKT9 (peptide)
chain: FKCEICGAQFTQKGNLLRHIKL
B14: 46F_47T_49D_50Q_52G_53A_54S_55F_67L_, Q9UKT9 (peptide)
chain: FTCDQCGASFTQKGNLLRHIKL
B15: 46F_47R_49E_50I_52G_53R_54A_55F_67L_, Q9UKT9 (peptide)
chain: FRCEICGRAFTQKGNLLRHIKL
B16: 46L_47W_49N_50Q_52G_53F_54L_55C_67L_, Q9UKT9 (peptide)
chain: LWCNQCGFLCTQKGNLLRHIKL
B17: 46L_47A_49E_50I_52G_53F_54A_55C_67L_, Q9UKT9 (peptide)
chain: LACEICGFACTQKGNLLRHIKL
B18: 46L_47Y_49E_50I_52G_53F_54A_55C_67L_, Q9UKT9 (peptide)
chain: LYCEICGFACTQKGNLLRHIKL
B19: 46L_47I_49E_50I_52G_53F_54A_55C_67L_, Q9UKT9 (peptide)
chain: LICEICGFACTQKGNLLRHIKL
B20: 46L_47E_49E_50I_52G_53F_54A_55C_67L_, Q9UKT9 (peptide)
chain: LECEICGFACTQKGNLLRHIKL
B21: 46L_47C_49E_50I_52G_53F_54A_55C_67L_, Q9UKT9 (peptide)
chain: LCCEICGFACTQKGNLLRHIKL
B22: 46L_47G_49E_50I_52G_53F_54A_55C_67L_, Q9UKT9 (peptide)
chain: LGCEICGFACTQKGNLLRHIKL
B23: 46L_47W_49E_50I_52G_53F_54A_55C_67L_, Q9UKT9 (peptide)
chain: LWCEICGFACTQKGNLLRHIKL
B24: 46L_47Q_49E_50I_52G_53F_54A_55C_67L_, Q9UKT9 (peptide)
chain: LQCEICGFACTQKGNLLRHIKL
B25: 46L_47S_49E_50I_52G_53F_54A_55C_67L_, Q9UKT9 (peptide)
chain: LSCEICGFACTQKGNLLRHIKL
B26: 46F_47E_49N_50Q_52G_53R_54A_55F_67L_, Q9UKT9 (peptide)
chain: FECNQCGRAFTQKGNLLRHIKL
B27: 46L_47Q_49N_50Q_52G_53F_54P_55C_67L_, Q9UKT9 (peptide)
chain: LQCNQCGFPCTQKGNLLRHIKL
B28: 46F_47Q_49D_50Q_52G_53A_54L_55F_67L_, Q9UKT9 (peptide)
chain: FQCDQCGALFTQKGNLLRHIKL

Biological target: T1, CRBN, Q96SW2
Test: log2 fold change of degron read counts, EGFP-low vs EGFP+ sorted cells (limma voom), compound-induced degradation; higher = more compound-induced degradation of the degron-EGFP fusion; degrons are variants of IKZF1/3 zinc finger 2; compound dose not given here
Details: Jurkat, 18 h
Procedure: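 Pooled library of 8380 IKZF3 ZF2 degron mutants (positions 146-167 varied within the IKZF3 130-189 degron; only the varied core is printed, flanks not printed) fused to EGFP with IRES-mCherry, lentivirally expressed in Jurkat cells. mCherry+ cells were treated with one IMiD compound for 18 h (dose not stated) and FACS-sorted into EGFP-low and EGFP+ populations. Degron sequences were counted by NGS, and log2FC (EGFP-low vs EGFP+) was estimated by limma voom over 3 biological replicates.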

[1] = compound: compound 19 (5-tert-butyl-thalidomide)
[2] = compound: compound 22 (5-morpholino-thalidomide)
[3] = compound: compound 33 (diphenyl IMiD analogue)
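Note: pooled lentiviral library of zinc finger degron-EGFP fusions in mCherry-positive Jurkat cells, FACS-sorted after compound exposure, with degron abundance counted by next-generation sequencing.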

| Sequence | log2 fold change of degron read counts [1] | log2 fold change of degron read counts [2] | log2 fold change of degron read counts [3] | log2 fold change of degron read counts (compound: thalidomide) |
| --- | --- | --- | --- | --- |
| B1 | 2.15 | 0.908 | 1.08 | 2.66 |
| B2 | -2.15 | -2.61 | -1.7 | -1.96 |
| B3 | -1.84 | -2.36 | -2.33 | -1.9 |
| B4 | -2.99 | -3.36 | -3.07 | -2.83 |
| B5 | -3.21 | -3.19 | -1.99 | -2.31 |
| B6 | 2.01 | 0.778 | 1.24 | -0.187 |
| B7 | 1.29 | 2.33 | -0.101 | -0.258 |
| B8 | 3.48 | 2.64 | 1.18 | 1.14 |
| B9 | 2.88 | 1.44 | 0.527 | 0.564 |
| B10 | 3.66 | 2.38 | 1.15 | 1.07 |
| B11 | 0.913 | 2.56 | 2.86 | 3.22 |
| B12 | 3.18 | 2.58 | 2.74 | 2.27 |
| B13 | 0.105 | -2.17 | -1.89 | -0.0845 |
| B14 | -1.41 | -1.1 | -0.521 | -1.39 |
| B15 | -1.67 | -1.99 | 0.837 | 0.0765 |
| B16 | -0.0173 | -0.578 | -0.261 | -0.106 |
| B17 | 3.1 | 2.3 | 0.347 | 0.922 |
| B18 | 3.17 | 3.5 | 2.65 | 1.71 |
| B19 | 0.692 | 2.24 | 1.68 | 2.74 |
| B20 | 0.666 | -1.22 | 0.464 | 1.55 |
| B21 | 1.77 | 1.67 | 1 | 1.51 |
| B22 | 0.464 | -0.188 | -0.784 | -0.556 |
| B23 | 2.64 | 3.24 | 2.31 | 1.06 |
| B24 | 2.27 | 1.95 | 1.57 | 3.4 |
| B25 | 2.2 | 2.05 | 0.991 | 1.15 |
| B26 | -3.75 | -4.2 | -2.96 | -3.19 |
| B27 | -2.34 | -3 | -2.68 | -1.74 |
| B28 | -3.22 | -2 | -1.8 | -0.219 |
